Our source for the growth values is PubChem BioAssay (NCI).

Each structure is given as a SMILES string. Compounds without any hit were thinned out: in the full panel of roughly 83,000, 20% have a hit.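 Compound tested at a single concentration for 48 hours in 96-well plates; a percent growth value below 10 was scored as active.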 Unmarked numbers belong to inactive results. Activity calls are given as the source filed them.

Some test systems named below: HCT-15 colon; HT29 colon; SNB-75 CNS; SNB-19 CNS; U251 CNS; PC-3 prostate; SK-MEL-5 melanoma; UACC-62 melanoma; LOX IMVI melanoma; SK-MEL-28 melanoma; SK-MEL-2 melanoma; EKVX NSCLC; SN12C renal; UO-31 renal; TK-10 renal; ACHN renal; CAKI-1 renal; A498 renal; CCRF-CEM leukemia; MOLT-4 leukemia.
Holding throughout (test): NCI-60 one-dose screen, 48 h (100 = growth as untreated, 0 = no growth, -100 = all killed)
What all share (conditions): 10 µM unless noted

For `C=C1CCC2C3(C)COC(c4cccc(Cl)c4)OC3CCC2(C)C1/C=C/C1=CCOC1=O` (stereo not given), the growth with HCT-15 colon was 59.1%; in the assay with HT29 colon, 56.9%; in the assay with SNB-75 CNS it was 86.5%; in the assay on SNB-19 CNS, 77.3%; in the assay on U251 CNS it was 69.4%; in the assay on PC-3 prostate it was 44.2%. For the same compound, the growth with SK-MEL-5 melanoma was 35%; in the assay on UACC-62 melanoma, 62.6%; in the assay with LOX IMVI melanoma, 52.1%; in the assay with SK-MEL-28 melanoma, 78.8%; in the assay with SK-MEL-2 melanoma it was 85.6%; in the assay on EKVX NSCLC, 35.2%. In addition, the growth with SN12C renal was 87.2%; with UO-31 renal, 38.8%; with TK-10 renal, 88.3%; with ACHN renal, 71.5%; in the assay on CAKI-1 renal, 70.6%; with A498 renal, 64.5%. Besides, the growth was 48.4% in the assay on CCRF-CEM leukemia and 33.2% with MOLT-4 leukemia.
For the compound `CS(=O)(CCCCN=C=S)=NC(=O)c1c(F)c(F)c(F)c(F)c1F` (stereo not given), the growth in the assay on HCT-15 colon was 59.4%; in the assay on HT29 colon it was 90.2%; with SNB-75 CNS it was 97.4%; in the assay with SNB-19 CNS, 90.4%; in the assay on U251 CNS it was 89.6%; with PC-3 prostate, 88.6%. The growth in the assay on SK-MEL-5 melanoma is 98.7%; with UACC-62 melanoma, 88.7%; in the assay with LOX IMVI melanoma it was 60.6%; in the assay with SK-MEL-28 melanoma, 97.6%; in the assay on SK-MEL-2 melanoma it was 88.3%; in the assay with EKVX NSCLC, 99%. Also, the growth in the assay with SN12C renal is 90.9%; with UO-31 renal, 90%; in the assay with TK-10 renal, 76.9%; in the assay with ACHN renal it was 49.6%; in the assay with CAKI-1 renal, 96.3%; with A498 renal, 88.8%. The growth in the assay on CCRF-CEM leukemia is 73.5%; in the assay on MOLT-4 leukemia it was 82.5%.
`O=C([C@@H](COCc1ccccc1)N1C(=O)[C@@H](N2C(=O)OC[C@@H]2c2ccccc2)[C@H]1/C=C/c1ccccc1)N1CCC(CCN2CCCCC2)CC1`: the growth in the assay with HCT-15 colon is 89.2%; with HT29 colon it was 45.5%; in the assay with SNB-75 CNS, 90.9%; with SNB-19 CNS, 95.1%; in the assay with U251 CNS, 71.5%; in the assay on PC-3 prostate, 67.5%. Moreover, the growth is 81.6% in the assay with SK-MEL-5 melanoma; 95.5% with UACC-62 melanoma; 82.1% with LOX IMVI melanoma; 73.2% in the assay with SK-MEL-28 melanoma; 71.7% in the assay on SK-MEL-2 melanoma; 93.1% in the assay with EKVX NSCLC. In addition, the growth with SN12C renal is 83.4%; with UO-31 renal it was 69.3%; in the assay with TK-10 renal, 59.8%; in the assay on ACHN renal it was 99%; in the assay with CAKI-1 renal, 99.9%; in the assay on A498 renal it was 50.1%. Further, the figures for the growth with CCRF-CEM leukemia and in the assay on MOLT-4 leukemia were 95.4% and 62.8%, respectively.
Take `O=C(C[C@@H](C(=O)NCc1cccc(C(F)(F)F)c1)N1C(=O)[C@@H](N2C(=O)OC[C@@H]2c2ccccc2)[C@H]1/C=C/c1ccccc1)NC1CCN(Cc2ccccc2)CC1`: the growth in the assay with HCT-15 colon was 61.1%; in the assay on HT29 colon, 2.51% (active); in the assay with SNB-75 CNS, 71.7%; in the assay on SNB-19 CNS, 84.6%; in the assay with U251 CNS, 70.9%; in the assay on PC-3 prostate, 54.4%. In addition, the growth is 43.1% in the assay on SK-MEL-5 melanoma; 73.3% in the assay with UACC-62 melanoma; 23.9% in the assay on LOX IMVI melanoma; 81.5% with SK-MEL-28 melanoma; 49.6% in the assay on SK-MEL-2 melanoma; 82.3% with EKVX NSCLC. The growth in the assay with SN12C renal is 82.2%; in the assay with UO-31 renal, 64.3%; in the assay with TK-10 renal it was 61%; with ACHN renal, 96.2%; in the assay on CAKI-1 renal, 85.2%; in the assay on A498 renal, 49.8%. The growth is 21% with CCRF-CEM leukemia and -5.43% (active) in the assay with MOLT-4 leukemia.
Take `O=C(Nc1ccc(Nc2cc(Nc3ccccc3)ncn2)cc1)Nc1cc(C(F)(F)F)ccc1F`: the growth in the assay with HCT-15 colon is 70.9%; in the assay with HT29 colon, 58.4%; in the assay with SNB-75 CNS, 57.1%; in the assay with SNB-19 CNS, 87.4%; with U251 CNS, 64.2%; in the assay with PC-3 prostate, 55.8%. The growth in the assay with SK-MEL-5 melanoma is 82%; with UACC-62 melanoma it was 65.8%; in the assay with LOX IMVI melanoma, 63.6%; with SK-MEL-28 melanoma, 71.9%; in the assay with SK-MEL-2 melanoma, 82.8%; in the assay with EKVX NSCLC it was 80.5%. In addition, the growth with SN12C renal is 78.5%; with UO-31 renal it was 65.6%; in the assay on TK-10 renal, 89.5%; in the assay on ACHN renal, 66.9%; with CAKI-1 renal, 74.4%; in the assay on A498 renal, 75.3%. Moreover, the growth in the assay on CCRF-CEM leukemia is 71.7%; with MOLT-4 leukemia, 63.6%.
For `COc1cc(/C=N/N(C)C)ccc1O`, the growth in the assay on HCT-15 colon is 105%; in the assay on HT29 colon, 93.8%; with SNB-75 CNS, 103%; with SNB-19 CNS it was 99%; in the assay on U251 CNS, 81.8%; in the assay on PC-3 prostate, 90%. Also, the growth in the assay on SK-MEL-5 melanoma is 99.5%; in the assay on UACC-62 melanoma, 90.1%; in the assay with LOX IMVI melanoma, 108%; in the assay on SK-MEL-28 melanoma, 114%; in the assay on SK-MEL-2 melanoma, 101%; in the assay with EKVX NSCLC it was 105%. Further, the growth in the assay with SN12C renal is 94.9%; with UO-31 renal, 89.1%; with TK-10 renal it was 94.5%; in the assay with ACHN renal, 100%; in the assay on CAKI-1 renal, 102%; in the assay with A498 renal it was 75.7%. The results for the growth in the assay with CCRF-CEM leukemia and in the assay on MOLT-4 leukemia were 94.5% and 89.7%, respectively.
Take `CCN(C(=O)CN1CCN(c2cc3c(cc2F)c(=O)c(C(=O)O)cn3CC)CC1)c1nc(-c2ccccc2)cs1`: the growth with HCT-15 colon is 12.3%; in the assay with HT29 colon it was 0.981% (active); with SNB-75 CNS, -5.25% (active); with SNB-19 CNS it was 6.46% (active); in the assay on U251 CNS, 6.31% (active); with PC-3 prostate it was 2.39% (active). The growth in the assay with SK-MEL-5 melanoma is -55.6% (active); with UACC-62 melanoma it was -5% (active); in the assay with LOX IMVI melanoma it was -35% (active); in the assay with SK-MEL-28 melanoma it was 41.9%; in the assay with SK-MEL-2 melanoma, -15.3% (active); in the assay with EKVX NSCLC it was 21.2%. Besides, the growth was 2.74% (active) in the assay with SN12C renal; 12.4% with UO-31 renal; 14.6% with TK-10 renal; 8.13% (active) in the assay on ACHN renal; 11.7% in the assay on CAKI-1 renal; -6.64% (active) in the assay on A498 renal. Further, the growth in the assay with CCRF-CEM leukemia was 14%; with MOLT-4 leukemia it was 11.4%.
